Source: PubChem
In the library only some 4% were active in any assay of this set; here they are far more common.
MITF TRPM1 HTS – activators of MITF-driven TRPM1 promoter reporter, primary screen, cell-based, SK-MEL-5, luciferase, single point. AID 588334, 2011. activation, % at 12.5 µM. SK-MEL-5 TRPM1-promoter luciferase, 24 h; % of positive control, neutral wells = 0. actives 0.75% (n = 300,000);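 active means mean activation of at least 80% with every replicate also reaching 80%; inconclusive means mean reaches 80% but some replicate falls short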
PAX8 reporter – inhibitors of PAX8-driven TPO luciferase reporter, primary screen, RMG-I cells, single concentration. SteadyGlo, 24 h. inhibition, % at 12.6 µM. actives 1.2% (n = 360,000);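 active means mean replicate inhibition at least 60% with every replicate also reaching 60%; inconclusive means only one of the two criteria is met; inactive means mean below 60% and not all replicates reaching 60%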;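 further: luciferase light reporting Pax8 driven TPO promoter activity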
EWS-Fli block – EWS/Fli-driven NR0B1 reporter inhibitors, primary screen, A673 cells, NR0B1 luciferase, luminescence, MLPCN library. viability-normalised. inhibition, % at 12.6 µM. actives 0.67% (n = 350,000);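 active means mean inhibition of at least 50% after viability correction, with every replicate also passing that limit; inconclusive means mean reaches 50% but only one of two replicates passes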;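 further: firefly luciferase signal divided by Alamar Blue viability fluorescence both relative to DMSO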
esBAF inh – Bmi1 luciferase reporter increase in mESCs, primary screen, esBAF inhibitor project, mouse ES cells, Bmi1 luciferase knock-in, single point | 24 h; 100% = twice the neutral-well signal | reporter increase, % at 12.5 µM | actives 2% (n = 350,000); in the data active means activation above about 40%; inconclusive means no clear call, values can overlap the other calls;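 further: a rise in the Bmi1 reporter signal indicates esBAF inhibition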
Wnt bcat act – Wnt/beta-catenin pathway activators, primary screen, cell-based, plate reader, single point; actives 1.2% (n = 300,000); activation, % at 9.35 µM; Wnt/beta-catenin reporter cell assay, activator; in the data active means activation above about 30%, passing the limit was not always enough; inconclusive means no clear call, values can overlap the other calls
TRPM1 prom inh – inhibitors of MITF-dependent TRPM1 promoter reporter, primary screen, cell-based, SK-MEL-5, single point, luciferase | SK-MEL-5 TRPM1 promoter luciferase, 24 h | inhibition, % at 12.5 µM | actives 0.83% (n = 330,000) | AID 488899, 2010;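 active means mean inhibition across replicates of 60% or more, whatever share of single replicates reaches that level; inconclusive means some that reach 60%, reason not given; inactive means mean inhibition across replicates below 60%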
Of the large screens only hits and unclear results are named; the others gave an inactive call.

Cc1cccc(NC(=S)N/N=C/C(C)c2ccccc2)c1C (stereo unspecified)	Wnt bcat act 34 (no result: esBAF inh)
O=[N+]([O-])c1ccc(N/N=C/c2cccs2)nc1	MITF TRPM1 HTS 109, Wnt bcat act 56 (no result: esBAF inh)
COc1c(C(=O)NNC(=O)c2ccccc2Cl)csc1Br	Wnt bcat act 41.0 (no result: MITF TRPM1 HTS, esBAF inh)
CCNC(=O)Nc1ccc2c(c1)C(=O)N(C)[C@H]1CC[C@H](CC(=O)Nc3ccccc3)O[C@@H]1CO2	none (no result: MITF TRPM1 HTS, Wnt bcat act, TRPM1 prom inh)
COc1ccccc1CNC(=O)C1CC(c2ccc([N+](=O)[O-])cc2)=NO1 (stereo unspecified)	none
CCOc1ccc(/C=N/NC(=O)Nc2ccccc2)cc1	MITF TRPM1 HTS 122 (no result: esBAF inh)
C[C@@H]1CCCCO[C@H](CN(C)C(=O)Nc2ccc(C(F)(F)F)cc2)[C@@H](C)CN([C@@H](C)CO)C(=O)c2cc(NC(=O)Nc3ccc(C(F)(F)F)cc3)ccc2O1	PAX8 reporter 89 (no result: MITF TRPM1 HTS, Wnt bcat act, TRPM1 prom inh)
Oc1ccc(C[C@H]2CNC(=S)N2CC2CCCN2C[C@H](Cc2ccc(O)cc2)N2C[C@H](Cc3ccccc3)N(CC3CCCCC3)C2=S)cc1 (stereo partly specified)	PAX8 reporter 86.9
C[C@H](CO)N1C[C@H](C)[C@H](CN(C)S(=O)(=O)c2ccccc2)Oc2ncc(C#CC(C)(C)O)cc2C1=O	none (no result: MITF TRPM1 HTS, Wnt bcat act, TRPM1 prom inh)
Cc1cc(C)n(-c2ccc(C(=O)Nc3nc4ccccc4s3)cc2)n1	esBAF inh 44, Wnt bcat act inconclusive (no result: PAX8 reporter, EWS-Fli block)
COc1cc(C)ccc1OCc1cc(C(=O)NCCN2CCOCC2)no1	MITF TRPM1 HTS 107, esBAF inh 63 (no result: PAX8 reporter)
CCOC(=O)C1=C(CSc2nc(CC)c(C)cc2C#N)OC(N)=C(C#N)C1c1ccccc1 (stereo unspecified)	none (no result: MITF TRPM1 HTS, PAX8 reporter, EWS-Fli block, Wnt bcat act)
CN(C)C(CNC(=O)c1cc2ccccc2oc1=O)c1ccccc1 (stereo unspecified)	MITF TRPM1 HTS 99, esBAF inh 51
O=C(CC1CCCCC1)NCc1ccccn1	none (no result: MITF TRPM1 HTS, EWS-Fli block)
CCC(Sc1nc2ccccc2c(=O)[nH]1)C(=O)Nc1ccc(C(C)=O)cc1 (stereo unspecified)	esBAF inh 70
C[C@@H]1CN([C@H](C)CO)S(=O)(=O)c2ccc(C#Cc3cccc(F)c3)cc2O[C@H]1CN(C)C(=O)NC1CCCCC1	PAX8 reporter 68 (no result: MITF TRPM1 HTS, Wnt bcat act, TRPM1 prom inh)
COc1cc(/C=N\NC(=O)c2ccc(-c3ccccc3)cc2)cc(OC)c1OC(C)=O	PAX8 reporter 100 (no result: EWS-Fli block, esBAF inh)
O=C1NCCN/C1=C\C(=O)c1ccccc1	none (no result: PAX8 reporter)
O=C(Cc1ccccc1)Nc1nc(=O)c2ccccc2s1	none (no result: PAX8 reporter, EWS-Fli block, esBAF inh, Wnt bcat act)
O=C(Nc1nc2ccccc2s1)Nc1ccc(F)cc1F	Wnt bcat act 38 (no result: MITF TRPM1 HTS)
COc1ccc(S(=O)(=O)N2CC3(CN(Cc4ccccc4OC)[C@H](CO)c4[nH]c5cc(OC)ccc5c43)C2)cc1	none (no result: MITF TRPM1 HTS, PAX8 reporter, esBAF inh, Wnt bcat act, TRPM1 prom inh)
O=C(O)C[C@H]1C=C[C@H](NC(=O)c2ccccc2F)[C@H](CO)O1	none (no result: MITF TRPM1 HTS, Wnt bcat act, TRPM1 prom inh)
COc1ccc(C(=O)c2c3ccccc3[n+]([O-])n2CCC(N)=O)cc1	esBAF inh 47
COc1ccc(C(=O)c2c3ccccc3[n+]([O-])n2CCCN)cc1	none
COC(=O)c1ccc(OCCOc2ccccc2)cc1	esBAF inh 45.7 (no result: PAX8 reporter, EWS-Fli block, Wnt bcat act)
C[C@H](CO)N1C[C@H](C)[C@H](CN(C)Cc2ccc(C(=O)Nc3ccccc3N)cc2)Oc2ccc(NC(=O)NC3CCCCC3)cc2CC1=O	none (no result: MITF TRPM1 HTS, esBAF inh, Wnt bcat act, TRPM1 prom inh)
N#Cc1cccc(-c2ccc([C@@H]3[C@H](CO)N4CCCCN(C(=O)Nc5cccc(F)c5)C[C@@H]34)cc2)c1	none (no result: MITF TRPM1 HTS, Wnt bcat act, TRPM1 prom inh)
COc1ccc(-c2cc(-c3cc(C)ccc3O)[nH]n2)cc1	none (no result: esBAF inh)
Cc1cccc(CSc2ccc(-c3ccco3)nn2)c1	esBAF inh 50
COc1cc(C(=O)O/N=C(\N)c2ccccn2)cc(OC)c1OC	none (no result: MITF TRPM1 HTS)
Cc1noc(C)c1NC(=O)N(C)C[C@H]1Oc2ccc(NC(=O)Nc3cccc4ccccc34)cc2CC(=O)N([C@H](C)CO)C[C@H]1C	none (no result: MITF TRPM1 HTS, Wnt bcat act, TRPM1 prom inh)
CC(C)NC(=O)N(C)C[C@@H]1OCCCC[C@H](C)Oc2ccc(NC(=O)Nc3ccc(C(F)(F)F)cc3)cc2C(=O)N([C@@H](C)CO)C[C@H]1C	PAX8 reporter 63 (no result: MITF TRPM1 HTS, Wnt bcat act, TRPM1 prom inh)
